Among the data in PubChem BioAssay are z-score and composite z-score values, retold here.

The structures appear in SMILES notation. Calls of active or inactive are those of the source. Unless noted, how the calls were made is not given here.

Assay [1] in a line: A549 cell viability effects, profiling panel, calcein-AM fluorescence, 48 h, basal (AID 1162). Further: test concentration not given here. Conditions: higher = more signal.
A short description of assay [2]: adipocyte viability effects, profiling panel, cell-based, 3T3-L1 adipocytes, calcein-AM fluorescence, 48 h, basal (AID 1163). Further: test concentration not given here. The conditions noted are these: 3T3-L1 adipocytes viability, higher = more signal.
Assay [3] can be described thus: HepG2 cell viability effects, profiling panel, calcein-AM fluorescence, 48 h, basal (AID 1164). Further: test concentration not given here. The conditions noted are these: higher = more signal.
Assay [4] is described as follows: MM1S cell viability effects, profiling panel, calcein-AM fluorescence, 48 h, basal (AID 1165).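 Further: viability of MM1S multiple myeloma cells under basal unstimulated conditions; test concentration not given here.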 Conditions: higher = more signal.
A short description of assay [5]: basal RPMI8226 viability, no added stimulus, profiling panel, cell-based, calcein-AM fluorescence, 48 h, PK04 Diversity Set (AID 1166).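 Further: cells grown under basal conditions without added stimulus; test concentration not given here.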 The conditions noted are these: RPMI8226 myeloma viability, higher = more signal.
A short description of assay [6]: basal HepG2 mitochondrial membrane potential changes, profiling panel, cell-based, JC-1 fluorescence, 24 h, 100 nL compound (AID 1167). Further: test concentration not given here. The conditions noted are these: higher = more signal.
A short description of assay [7]: basal 3T3-L1 adipocyte mitochondrial potential changes, profiling panel, cell-based, JC-1 fluorescence, 3T3-L1 adipocytes, 24 h, 100 nL compound (AID 1168). Further: test concentration not given here. The conditions noted are these: JC-1 mitochondrial fluorescence, higher = more signal, called active from +8 up or from −8 down.
Assay [8] in a line: basal RPMI8226 mitochondrial membrane potential changes, profiling panel, cell-based, JC-1 fluorescence, 24 h, 100 nL compound (AID 1169). Further: test concentration not given here. Conditions: RPMI8226 myeloma, JC-1 mitochondrial potential fluorescence, higher = more signal.
Assay [9] is described as follows: basal MM1S mitochondrial membrane potential changes, profiling panel, cell-based, JC-1 fluorescence, 24 h, 100 nL compound (AID 1170). Further: test concentration not given here. The conditions noted are these: higher = more signal.
Assay [10] is described as follows: A549 lung cancer cell viability effects, profiling panel, resazurin fluorescence, 24 h, PK04 Diversity Set (AID 1171). Further: test concentration not given here. Conditions: higher = more signal, called active from +8 up or from −8 down. (Resazurin is reduced to fluorescent resorufin, in cell work by metabolically active cells.)
Assay [11] in a line: HepG2 liver cancer cell viability effects, profiling panel, resazurin fluorescence, 24 h, PK04 Diversity Set (AID 1172). Further: test concentration not given here. Conditions: higher = more signal.
Assay [12] is described as follows: basal S. cerevisiae growth modulation, no modifier, primary screen, OD600, strain BY4716, 24 h, basal condition (AID 1173). The conditions noted are these: OD600, 24 h, higher = more signal, called active from +8 up or from −8 down.
Assay [13] in a line: MM1S myeloma cell viability, profiling panel, resazurin fluorescence, basal, 24 h, PK04 Diversity Set (AID 1174). Further: test concentration not given here. Conditions: higher = more signal, called active from +8 up or from −8 down.
Assay [14] deals with Dihydroorotate dehydrogenase (quinone), mitochondrial (Plasmodium falciparum (isolate 3D7)) (UniProt Q08210). Briefly: PfDHODH enzyme inhibitors, primary screen, biochemical, C-terminal His tag, absorbance 600 nm (AID 1175).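 Further: recombinant parasite enzyme with a five histidine tag at its C terminus; test concentration not given here.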 Conditions: DCIP absorbance 600 nm, higher = more signal, called active from +8 up or from −8 down.
Assay [15] is described as follows: P. aeruginosa biofilm formation inhibitors, primary screen, strain PAO1, LB-PBS medium, absorbance 600 nm (AID 1176). Further: test concentration not given here. Conditions: P. aeruginosa PAO1 growth/biofilm, A600, 12 h; higher = more signal.
A short description of assay [16]: S. cerevisiae RM11-1a growth modifiers, primary screen, strain RM11-1a, OD600, basal, 24 h (AID 1177).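 Further: cultures grown under basal conditions with no added stressor; test concentration not given here.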 Conditions: OD600, 24 h, higher = more signal, called active from +8 up or from −8 down.
The nature of assay [17]: E. coli acrAB mutant growth effects, primary screen, E. coli filamentation inducers, strain DRC39, OD650, 24 h (AID 1178).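 Further: growth measured as culture turbidity by optical density at 650 nm; test concentration not given here.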 Conditions: higher = more signal, called active from +8 up or from −8 down.
Assay [18] can be described thus: E. coli acrAB mutant growth effects, primary screen, E. coli filamentation inducers, strain DRC39, OD650, 48 h (AID 1179).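 Further: screen aims at cell division blockers that make cells filament.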 Conditions: E. coli DRC39 delta-acrAB growth, higher = more signal, called active from +8 up or from −8 down.
Assay [19] can be described thus: RPMI8226 myeloma cell viability, profiling panel, resazurin fluorescence, basal, 24 h, PK04 Diversity Set (AID 1180).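 Further: RPMI8826 multiple myeloma cell line at 5000 cells per well; test concentration not given here.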 The conditions noted are these: higher = more signal.
For assay [20], the target named is E3 ubiquitin-protein ligase XIAP (Homo sapiens) (UniProt P98170). Briefly: XIAP binders, primary screen, biophysical, small-molecule microarray, fluorescence 635 nm (AID 1181).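 Further: score merges 667 nm emission and signal to noise over triplicate slides.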 Conditions: small-molecule microarray binding, higher = more signal.
Sequence of E3 ubiquitin-protein ligase XIAP (Homo sapiens) (P98170 whole entry, looked up): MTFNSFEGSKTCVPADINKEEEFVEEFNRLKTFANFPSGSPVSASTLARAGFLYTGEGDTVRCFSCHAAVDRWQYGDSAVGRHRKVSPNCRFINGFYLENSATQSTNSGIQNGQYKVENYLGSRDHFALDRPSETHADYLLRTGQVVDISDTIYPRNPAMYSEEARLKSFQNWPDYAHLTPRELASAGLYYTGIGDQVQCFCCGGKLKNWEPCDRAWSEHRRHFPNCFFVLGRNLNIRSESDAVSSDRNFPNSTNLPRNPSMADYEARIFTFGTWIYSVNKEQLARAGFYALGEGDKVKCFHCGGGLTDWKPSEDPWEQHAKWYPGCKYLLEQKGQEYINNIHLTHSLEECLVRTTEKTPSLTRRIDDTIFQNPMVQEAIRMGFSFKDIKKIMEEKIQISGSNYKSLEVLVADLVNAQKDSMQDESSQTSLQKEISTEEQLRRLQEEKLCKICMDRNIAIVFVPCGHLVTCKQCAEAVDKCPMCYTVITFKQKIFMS

Sequence of Dihydroorotate dehydrogenase (quinone), mitochondrial (Plasmodium falciparum (isolate 3D7)) (Q08210 whole entry, looked up): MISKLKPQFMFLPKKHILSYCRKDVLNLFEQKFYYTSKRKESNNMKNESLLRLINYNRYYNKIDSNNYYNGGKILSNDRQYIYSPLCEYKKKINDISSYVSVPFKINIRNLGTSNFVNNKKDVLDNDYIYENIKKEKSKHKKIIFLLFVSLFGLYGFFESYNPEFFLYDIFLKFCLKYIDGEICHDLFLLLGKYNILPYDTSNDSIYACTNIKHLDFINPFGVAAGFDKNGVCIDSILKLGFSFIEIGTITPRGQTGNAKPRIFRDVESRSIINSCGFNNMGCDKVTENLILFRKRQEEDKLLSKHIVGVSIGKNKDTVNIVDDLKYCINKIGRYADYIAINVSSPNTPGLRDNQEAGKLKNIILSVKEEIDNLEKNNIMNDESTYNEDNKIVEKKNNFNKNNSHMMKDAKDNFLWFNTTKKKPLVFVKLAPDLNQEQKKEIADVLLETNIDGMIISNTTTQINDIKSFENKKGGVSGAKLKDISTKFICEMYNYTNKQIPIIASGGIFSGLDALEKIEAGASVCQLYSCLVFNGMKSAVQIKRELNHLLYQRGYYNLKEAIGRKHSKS

As for `C[C@]1(C(=O)O)c2ccccc2C(=O)N(Cc2ccccc2)[C@H]1c1ccc(CO)cc1`, the z-score in assay [1] was 0.277; in assay [2], 0.504; in [3], 0.67; in [4], 0.132; in [5], 0.0631; in assay [6] it was 1.33. Besides, the z-score in assay [7] is 0.114 (inactive); in [8], -0.768; in assay [9], 0.161; in assay [10] it was 1.08 (inactive); in assay [11] it was 0.244; in [12], 0.451 (inactive). For the same compound, the z-score is 0.936 (inactive) in assay [13]; -0.633 (inactive) in [15]; 1.91 (inactive) in assay [16]; -0.0256 (inactive) in [17]; -0.373 (inactive) in [18]; 0.988 in [19]. For the same compound, the results for the composite z-score in assay [14] and in [20] were 0.798 (inactive) and 0.013, respectively.

On to `CC1CC/C=C\[C@H]2OC34C=CCN(C(C)C)C(=O)[C@H]3N(CCCCCO)C(=O)[C@@H]4C2C(=O)O1` (stereo not given in full), for which the z-score was 1.85 in [1]; 0.601 in assay [2]; 0.29 in [3]; 1.84 in assay [4]; -1.4 in assay [5]; 0.583 in [6]. Also, the z-score in assay [7] is 0.633 (inactive); in assay [8], -0.137; in [9] it was 1.9; in [10], 0.98 (inactive); in assay [11], 0.551; in [12], -0.436 (inactive). Further, the z-score is 1.46 (inactive) in [13]; -1.28 (inactive) in [15]; -0.171 (inactive) in assay [16]; 1.01 (inactive) in assay [17]; 1.07 (inactive) in assay [18]; 0.894 in assay [19]. Besides, the composite z-score in [14] was -1.16 (inactive); in assay [20], -0.304.

`COc1ccc([Si](C)(C)[C@H]2[C@H](CCn3cc([C@H](O)c4ccccc4)nn3)O[C@@]3(C(=O)N(Cc4ccc(N5CCOC5=O)cc4)c4ccccc43)[C@@H]2C)cc1`: the z-score in [1] is 1.33; in [2], 0.805; in assay [3], 1.15; in [4], -1.45; in [5] it was 0.142; in assay [6], 0.858. Moreover, the z-score in assay [7] is 0.174 (inactive); in [8], 0.157; in assay [9], 0.113; in assay [10], -0.265 (inactive); in assay [11] it was -0.27; in assay [12], 0.574 (inactive). For the same compound, the z-score was -0.412 (inactive) in assay [13]; 1.04 (inactive) in [15]; 2.18 (inactive) in assay [16]; 0.205 (inactive) in assay [17]; 0.139 (inactive) in [18]; 0.129 in assay [19]. The composite z-score in assay [14] was 0.624 (inactive); in [20] it was -0.171.

Regarding `CO[C@H]1O[C@H](CO)[C@@H](OC(=O)Nc2ccc(C(F)(F)F)cc2)[C@H](OC(=O)Nc2ccc3c(c2)OCO3)[C@H]1OC(=O)Nc1ccc2c(c1)OCO2`, the z-score in assay [1] was -2.28; in assay [2], 0.758; in assay [3], -2.3; in [4], -2.85; in assay [5], -2.66; in assay [6] it was -0.17. Moreover, the z-score is 0.298 (inactive) in assay [7]; -0.999 in assay [8]; -1.01 in [9]; -3.17 (inactive) in [10]; -1.9 in assay [11]; 0.634 (inactive) in assay [12]. The z-score in assay [13] was -3.06 (inactive); in assay [15], 0.854 (inactive); in [16], 1.37 (inactive); in [17] it was 0.436 (inactive); in assay [18] it was -0.553 (inactive); in assay [19] it was -3.35. For the same compound, the composite z-score is -0.605 (inactive) in [14] and -0.289 in [20].

On to `O=C1NC(=O)C2C1C=CC(C(O)c1ccc(Br)cc1)N2Nc1ccccn1` (stereo not given), for which the z-score in [1] is 0.636; in assay [2], 0.805; in assay [3] it was 0.909; in assay [4], -0.0483; in assay [5] it was -0.767; in [6], -0.169. Moreover, the z-score in [7] was 0.195 (inactive); in [8], 0.698; in assay [9], -0.273; in [10] it was -1.58 (inactive); in assay [11] it was -0.917; in assay [12] it was 0.154 (inactive). The z-score in assay [13] is -0.817 (inactive); in [15] it was 1.45 (inactive); in assay [16], -1.44 (inactive); in [17], 0.421 (inactive); in assay [18], 0.956 (inactive); in assay [19], -0.913. Besides, the composite z-score in assay [14] was -0.347 (inactive); in assay [20], 0.367.

Turning to `CCCCN1CC=CC23O[C@@H]4C=CCOC(=O)[C@@H]4[C@H]2C(=O)N(CCCO)[C@@H]3C1=O` (stereo not given in full), the z-score in assay [1] was -0.117; in assay [2], 1.11; in [3], -0.49; in assay [4], 0.799; in assay [5], -0.304; in [6], -1.11. For the same compound, the z-score in assay [7] is 0.111 (inactive); in assay [8] it was -0.702; in assay [9], 0.797; in [10], -1.28 (inactive); in assay [11], -1.09; in [12], -0.233 (inactive). The z-score is -0.788 (inactive) in assay [13]; -0.193 (inactive) in assay [15]; 0.164 (inactive) in assay [16]; -1.33 (inactive) in assay [17]; -1.28 (inactive) in assay [18]; -0.848 in assay [19]. In addition, the composite z-score in assay [14] was -0.284 (inactive); in [20], 0.106.

For the compound `CCC[C@@H]1C[C@@]1(CCC)[C@@H](NP(=O)(c1ccccc1)c1ccccc1)c1ccc(Cl)cc1`, the z-score in assay [1] is -1.19; in assay [2], -1.03; in [3], -1.99; in [4], -1.45; in assay [5], -2.28; in assay [6], -4.09. The z-score was -0.876 (inactive) in [7]; -0.618 in assay [8]; -1.81 in assay [9]; 0.419 (inactive) in assay [10]; 0.405 in assay [11]; 1.3 (inactive) in assay [12]. For the same compound, the z-score in assay [13] is -0.601 (inactive); in assay [15], 0.439 (inactive); in assay [16] it was 0.525 (inactive); in assay [17], -0.919 (inactive); in [18], -0.26 (inactive); in assay [19], -0.519. Further, the composite z-score in assay [14] was -1.09 (inactive); in [20] it was -0.0374.

In the case of `C[C@@H]1ON(c2ccc(C(=O)OC(C)(C)C)cc2)[C@H](c2ccc(Br)cc2)[C@H]1C(=O)N1C(=O)OC[C@H]1Cc1ccccc1`, the z-score was 0.136 in assay [1]; 0.393 in assay [2]; 0.889 in assay [3]; -0.486 in assay [4]; -0.403 in assay [5]; 0.401 in assay [6]. Moreover, the z-score was -0.728 (inactive) in assay [7]; -1.1 in assay [8]; 0.24 in [9]; 1.23 (inactive) in assay [10]; 0.318 in assay [11]; 0.0743 (inactive) in assay [12]. In addition, the z-score in assay [13] is 0.652 (inactive); in assay [15] it was 0.224 (inactive); in assay [16], 0.538 (inactive); in [17] it was 0.488 (inactive); in assay [18] it was 0.46 (inactive); in assay [19], 1.23. Moreover, the composite z-score in [14] was 0.315 (inactive); in assay [20], -0.16.

For the compound `CCOC(=O)[C@@H]1[C@@H]2C(=O)N(CC)C(=O)[C@@H]2C[C@@H]1Sc1ccccc1`, the z-score in [1] is -0.992; in assay [2], -1.04; in assay [3], -0.971; in assay [4], -0.223; in assay [5], -0.0967; in assay [6], -0.644. In addition, the z-score in assay [7] was 0.186 (inactive); in assay [8], -0.28; in assay [9], -1.29; in assay [10], 1.06 (inactive); in assay [11], 0.0632; in assay [12], -0.325 (inactive). In addition, the z-score in assay [13] was -0.33 (inactive); in assay [15], 0.257 (inactive); in [16], 0.866 (inactive); in assay [17] it was -0.638 (inactive); in assay [18], -0.894 (inactive); in [19] it was -0.458. In addition, the composite z-score in assay [14] is 0.917 (inactive); in [20], -0.127.
